In the supplement of paper PMC10646978:
± gives the standard deviation.

Legend:
Conditions in all cases: modulator concentration 10 µM
[1] = test system: RAW-Dual (murine macrophage reporter line); experiment: NF-kB reporter (SEAP) activity fold change vs agonist alone; higher = enhanced NF-kB activity
In short: (§1)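 RAW-Dual murine macrophage reporter cells were seeded at 50 000 per well in 384-well plates and pre-incubated 1 hour at 37 °C with compound pin-transferred to 10 μM final. After 1 hour, a PRR agonist was added and cells incubated overnight. Supernatant NF-κB (SEAP, QUANTI-Blue, 620 nm absorbance) and IRF (Lucia luciferase, QUANTI-Luc, luminescence) signals were divided by the mean agonist-only control on the same plate to give fold change. Two replicate plates were averaged, with errors by propagation.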

[2] = test system: RAW-Dual (murine macrophage reporter line); experiment: IRF reporter (Lucia luciferase) activity fold change vs agonist alone; higher = enhanced IRF activity
In short: as §1

[3] = test system: RAW-Dual (murine macrophage reporter line); experiment: viability score (confluency relative to resting cells, overnight) (fraction); higher = more viable, active = viable (0.7 or more)
In short: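 RAW-Dual macrophages in 384-well plates were incubated overnight with compound, final concentration 10 μM. Confluency images from IncuCyte were processed in IncuCyte software into two masks covering all imaged wells. The viability score is each well's confluency relative to resting cells, and a compound met the cutoff when both masks exceeded 70% of resting cells.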

[4] = agonist: CpG ODN 1826 0.5 ug/mL

| SMILES | NF-kB reporter [1, 4] | NF-kB reporter ([1]; agonist: LPS 0.1 ug/mL) | NF-kB reporter ([1]; agonist: MPLA […]) | IRF reporter ([2]; agonist: 3'3'-cGAMP 10 ug/mL) | IRF reporter ([2]; agonist: LPS 0.1 ug/mL) | IRF reporter ([2]; agonist: MPLA […]) | viability score [3] |
| --- | --- | --- | --- | --- | --- | --- | --- |
| Cc1ncc(CC(=O)N2CCC(c3ccccc3Cl)S(=O)(=O)CC2)s1 (stereo not drawn) | 0.884 ± 0.07 | 0.974 ± 0.12 | 0.972 ± 0.032 | 1.11 ± 0.092 | 0.981 ± 0.076 | 0.944 ± 0.24 | 1 (active) |
| O=C(c1ccc(F)cc1)N(C1CCCCC1)C1CCCCC1 | 0.68 ± 0.053 | 0.921 ± 0.067 | 1.07 ± 0.1 | 0.959 ± 0.033 | 1.28 ± 0.14 | 1.4 ± 0.22 | 1.02 (active) |
| O=C(NC1CCCCC1)c1cccc(C(F)(F)F)c1 | 0.851 ± 0.31 | 1.09 ± 0.14 | 1 ± 0.12 | 0.775 ± 0.033 | 1.15 ± 0.16 | 1.47 ± 0.3 | 0.997 (active) |
| COc1ccc(C)cc1NC(=O)CN(c1cccc(Br)c1)S(=O)(=O)c1ccccc1 | 0.904 ± 0.077 | 0.97 ± 0.053 | 0.915 ± 0.062 | 0.94 ± 0.023 | 1.11 ± 0.092 | 0.809 ± 0.18 | 1.02 (active) |
| Cc1ccc(=O)n(-c2ccccc2)c1 | 0.979 ± 0.079 | 0.981 ± 0.098 | 0.968 ± 0.038 | 0.979 ± 0.077 | 0.975 ± 0.13 | 0.976 ± 0.092 | 1 (active) |
| Cc1cccc2sc(OC3CN(C(=O)Nc4ccccc4C(F)(F)F)C3)nc12 | 0.912 ± 0.047 | 1.13 ± 0.089 | 0.872 ± 0.043 | 1.12 ± 0.065 | 1.19 ± 0.19 | 1.15 ± 0.31 | 0.981 (active) |
| CC(=O)N1CC(c2ccc(OC(C)C)cc2)CC1=O (stereo not drawn) | 1.07 ± 0.23 | 1.04 ± 0.084 | 0.961 ± 0.088 | 1.05 ± 0.03 | 1.22 ± 0.15 | 1.36 ± 0.16 | 0.999 (active) |
| COC(C(=O)NNC(=O)c1ccccc1Cl)c1ccccc1 (stereo not drawn) | 1.3 ± 0.1 | 1.1 ± 0.1 | 1.11 ± 0.1 | 0.618 ± 0.39 | 0.993 ± 0.069 | 0.863 ± 0.081 | 1.01 (active) |
| COC(=O)CCc1ccc(OCC(O)CNC(C)C)cc1 (stereo not drawn) [Prestw-1137] | 1.06 ± 0.087 | 1.06 ± 0.084 | 1.02 ± 0.081 | 0.951 ± 0.043 | 0.911 ± 0.067 | 0.827 ± 0.11 | 1 (active) |
| CCOC(=O)c1ccc(NC(=O)c2sc(NC(=O)c3cc(OC)c(OC)c(OC)c3)c(C(=O)OCC)c2C)cc1 | 1 ± 0.095 | 1.02 ± 0.079 | 0.895 ± 0.058 | 0.969 ± 0.025 | 1.53 ± 0.25 | 1.14 ± 0.12 | 1.01 (active) |
| COC(CNC(=O)c1cc2ccccc2[nH]1)c1ccc(Cl)s1 (stereo not drawn) | 0.989 ± 0.23 | 1.06 ± 0.081 | 1.12 ± 0.11 | 0.917 ± 0.045 | 1.26 ± 0.14 | 1.48 ± 0.19 | 0.882 (active) |
| OCC1OC(Oc2ccc(O)cc2)C(O)C(O)C1O (stereo not drawn) | 1.23 ± 0.3 | 0.965 ± 0.069 | 1.02 ± 0.08 | 0.891 ± 0.049 | 1.14 ± 0.2 | 1.2 ± 0.11 | 1 (active) |
| CN1C(=O)C(=C2SC(=S)N(C(CCC(=O)O)C(=O)O)C2=O)c2ccccc21 (stereo not drawn) | 0.793 ± 0.053 | 1.02 ± 0.07 | 0.845 ± 0.064 | 0.942 ± 0.035 | 1.28 ± 0.086 | 1.03 ± 0.093 | 1.01 (active) |
| NC(CO)(CO)CO | 1.16 ± 0.24 | 1.1 ± 0.22 | 1.01 ± 0.11 | 0.964 ± 0.11 | 1.19 ± 0.12 | 0.966 ± 0.15 | 1 (active) |
